# From PubChem BioAssay
# Hits are enriched below; roughly 3.5% of the tested compounds scored in any of these assays.
# MITF primary – blocks human microphthalmia-associated transcription factor; AID 1259374; O75030; 650,000 compounds, 0.91% hits; inhibition, % at 2.6 µM; AlphaScreen MITF homodimerization, bead proximity signal; in the data active = inhibition above about 50%;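 also: 0% = vehicle wells with protein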
# FBW7 activator – human FBW7 E3 ligase activation, primary screen | AlphaScreen FBW7–phospho-cyclin E peptide binding, activator screen | AID 1259310 | normalized activity (activation), % at 26.1 µM | 650,000 compounds, 0.13% hits; in the data active = normalized activity above about 1.9%;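 also: purified mutant Fbw7 with reduced substrate affinity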
# Target sequence (Q969H0 whole entry, looked up): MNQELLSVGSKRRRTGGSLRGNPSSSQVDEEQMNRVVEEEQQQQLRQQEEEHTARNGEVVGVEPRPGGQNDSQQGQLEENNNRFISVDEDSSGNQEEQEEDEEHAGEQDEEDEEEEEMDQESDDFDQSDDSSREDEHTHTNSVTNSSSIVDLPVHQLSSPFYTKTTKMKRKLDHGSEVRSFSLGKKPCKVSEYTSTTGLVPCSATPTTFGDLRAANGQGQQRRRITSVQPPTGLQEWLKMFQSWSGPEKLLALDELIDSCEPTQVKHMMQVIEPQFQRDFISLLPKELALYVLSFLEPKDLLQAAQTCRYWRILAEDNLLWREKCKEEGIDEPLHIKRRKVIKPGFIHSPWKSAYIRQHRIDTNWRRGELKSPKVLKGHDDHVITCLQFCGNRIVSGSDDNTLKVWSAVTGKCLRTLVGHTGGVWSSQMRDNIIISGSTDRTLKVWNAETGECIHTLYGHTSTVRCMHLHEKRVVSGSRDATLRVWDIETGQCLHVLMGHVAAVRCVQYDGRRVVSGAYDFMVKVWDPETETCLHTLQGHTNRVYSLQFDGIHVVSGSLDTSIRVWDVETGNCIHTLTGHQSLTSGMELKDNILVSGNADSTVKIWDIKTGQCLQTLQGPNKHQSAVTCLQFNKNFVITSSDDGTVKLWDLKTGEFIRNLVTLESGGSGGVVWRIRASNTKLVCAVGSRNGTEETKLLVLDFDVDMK
# TEAD-YAP inh – TEAD-YAP interaction inhibition; HEK-TIYL cells, TEAD-Gal4/YAP UAS-luciferase luminescence; inhibition, % at 9.12 µM; 640,000 compounds, 1.4% hits; AID 1259422; in the data active = inhibition above about 32%;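 also: 0% = median of test compound wells and 100% = reference inhibitor wells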
# GPR151 ag – activates the human receptor GPR151; Q8TDV0; PathHunter beta-arrestin GPR151 cells, luminescence; activation, % at 11.2 µM; 650,000 compounds, 1% hits; AID 1508602; in the data active = activation above about 4.9%;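 also: 0% = median of compound wells and 100% = cells with positive control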
# * hit, by the source's call.
SMILES,MITF primary,FBW7 activator,TEAD-YAP inh,GPR151 ag
COc1cc(C(=O)Nc2ccc(-c3nc4ccccc4[nH]3)cc2)cc(OC)c1OC,8,0,32*,0
Cc1cc(NNC(=O)c2ccccc2Cl)c2cccc(C)c2n1,-11,0,40*,0
O=C(NCCCS(=O)(=O)N1CCc2ccccc2C1)c1ccc(F)cc1,-11,0,10,0
COc1ccc(-c2nc3cc(C)ccc3o2)cc1N,13,0,88*,-8
CCOc1ccc2nc(CN3CCN(C4CCN(C(C)C)CC4)C(CCO)C3)ccc2c1 (centres undefined),-4,0,1,3
O=[N+]([O-])c1cccc(-c2nc(-c3ccccc3Cl)no2)c1,6,2.1*,-11,0
COc1ccc(N2CCN(C(=O)c3ccc(CS(=O)c4ccc(C)cc4)o3)CC2)cc1 (centres undefined),-1,0,56*,0
CCc1cc2c(NCCc3ccccc3)ncnc2s1,0,0,36*,2
Cc1cc(C)nc(SCC(=O)Nc2ccnc3ccccc23)n1,14,0,41*,1
COc1ccc(/C=N/n2ncnc2SC)cc1OC,-6,0,-25,-2
Cc1ccc(C)c(N2CCN(C(=O)c3c[nH]c4ccc(S(=O)(=O)N5CCC(C)CC5)cc4c3=O)CC2)c1,7,0,2,-1
Cc1ccc(-c2c3c(nc4sc(C(=O)Nc5ccc(F)cc5)c(N)c24)CCC3)cc1,17,0,18,-1
Cc1ccc(S(=O)(=O)Nc2cc3c4c(oc3c3ccccc23)CC(C)(C)CC4=O)c(C)c1,-8,0,-11,1
CC(=O)Nc1ccc(Nc2nc(NCCN3CCOCC3)nc3c2ncn3-c2ccsc2)cc1,-5,0,51*,0
COC(=O)c1ccc(Cl)cc1NC(=O)c1cc(OC)ccc1Br,-3,0,37*,-1
O=C(c1cccs1)N1CCCC(c2nc(-c3ccncc3)ncc2-c2ccccc2)C1 (centres undefined),-6,0,51*,1
COc1ccc(N2CCN(Cc3ccc(Br)o3)CC2)cc1,53*,0,6,-1
N#CC1=C(N)Oc2cc(N)ccc2C1c1cccc(Br)c1 (centres undefined),12,0,55*,1
Cc1sc2ncnc(NCCc3ccc4c(c3)OCCO4)c2c1C,17,1,57*,1
CC(=O)NCC(=O)N1CCC(Oc2ccc(C(=O)NCCc3ccccc3)cc2)CC1,7,0,33*,-1
CC(C)(C)c1nnc(Nc2ccccc2Cl)[nH]c1=O,-1,0,0,0
Cc1nc(SCc2ccc(OC(C)C)cc2)n[nH]1,15,0,95*,-5
Cc1sc(NC(=O)c2ccco2)c(C(c2cccnc2)N2CCC(Cc3ccccc3)CC2)c1C (centres undefined),4,0,35*,-1
CC1=NN(c2ccccc2)C(=O)/C1=C(/c1ccccc1)N1CCOCC1,-5,0,40*,1
CC(C)c1nccn1CC1CCN(C(=O)C2(c3ccccc3)CCOCC2)CC1,14,1,2,0
SMILES,MITF primary,FBW7 activator,TEAD-YAP inh,GPR151 ag
CCCC(CCC)C(=O)Nc1cccnc1,-12,0,2,0
Oc1cccc(-c2cnn3c(NCc4ccco4)ccnc23)c1,-17,-1,89*,0
CCn1nc(C)c(CNC(=O)c2ccc(OC3CCN(Cc4ccccn4)CC3)cc2)c1C,9,0,52*,0
CC(=O)Nc1cccc(NC(=O)c2cn(-c3ccc(C)c(C)c3)c(=O)c3ccccc23)c1,4,0,44*,0
O=c1c2c(-c3ccccc3)csc2ncn1/N=C/c1ccc(O)c(O)c1O,62*,0,11,-1
OCC1CCCN1c1nc(NCc2ccccc2)c2ncn(-c3ccsc3)c2n1 (centres undefined),-1,0,0,1
CNC(=O)C[n+]1csc2ccccc21,-6,-1,12,-1
CCN(C)c1ccc(C=C2C(=O)NC(=S)NC2=O)cc1,15,0,8,0
CN1C/C(=C/c2ccco2)C(=O)/C(=C/c2ccco2)C1,28,0,3,0
CC(C)Oc1ccc(/C=N/NC(=O)C(=O)NC2CCCCC2)cc1,-9,0,-6,1
COc1ccc(/C=C(/C#N)c2nc3c(s2)CC(C)CC3)cc1 (centres undefined),7,0,-12,1
O=S(=O)(NCc1cccnc1)c1cccc(Cl)c1Cl,6,0,-12,4
O=C(Nc1ccc2c(c1)OCO2)c1ccccn1,-3,0,11,-10
CC(=O)Nc1ccc(S(=O)(=O)Nc2ccc(S(N)(=O)=O)cc2)cc1,6,0,9,2
CCc1oc2cc(OC(C)C(=O)OC)ccc2c(=O)c1-c1ccc2c(c1)OCCO2 (centres undefined),-6,0,-5,-1
COc1cc(-c2nc3cnccn3c2NC2CCCCC2)cc(OC)c1OC,14,0,38*,0
CC(=O)Nc1ccc(S(=O)(=O)N2CCN(Cc3ccccc3[N+](=O)[O-])CC2)cc1,-5,0,3,1
COc1ccc(OC)c(CCNC(=O)c2cc3c(C)nc4ccccc4c3o2)c1,-1,0,46*,2
c1cnc(Nc2nc(Nc3ccc4c(c3)OCO4)c3ncn(C4CCCCC4)c3n2)cn1,1,0,-23,0
O=C(N/N=C/C1CC2CCC1C2)c1ccc([N+](=O)[O-])cc1 (centres undefined),14,0,10,-1
COCCNc1ccc2ncc(-c3cccc(F)c3)n2n1,10,0,26,2
COc1cccc(C(=O)Nc2nc3c(OC)ccc(Cl)c3s2)c1OC,4,0,-8,1
CCOC(=O)c1nnn(-c2nc(OCC)nc(N3CCOCC3)n2)c1C,-16,0,5,-1
COc1ccc(-c2nsc3c(N4CCCC4)ncnc23)cc1,-16,0,65*,1
CC1CCc2nc(/C(C#N)=C\c3ccco3)sc2C1 (centres undefined),-2,0,70*,-1
SMILES,MITF primary,FBW7 activator,TEAD-YAP inh,GPR151 ag
O=C(Nc1ccc(N2CCOCC2)cc1)c1cc([N+](=O)[O-])ccc1Br,-8,0,43*,-1
Cc1ccsc1/C=C1\S/C(=N/c2nccs2)NC1=O,-10,-1,38*,-5
O=C1Nc2ccccc2/C1=c1/sc2n(c1=O)CN(c1ccccc1)CN=2,10,0,10,2
OC1CCC(Nc2nc(NCc3ccccc3)c3ncn(-c4ccccc4)c3n2)CC1 (centres undefined),-2,0,-40,1
COCC(C)n1c(C)cc(C(=O)CSc2nc3ccccc3[nH]2)c1C (centres undefined),8,0,40*,3
NC(=O)c1ccccc1Nc1cc(NC(=O)Cc2ccc(CN3CCOCC3)cc2)ncc1Cl,4,0,99*,0
O=C(COc1ccccc1)NCCCS(=O)(=O)N1CCN(c2ncccn2)CC1,9,0,-6,-1
